# Reference: PubChem BioAssay AID1276 (Columbia University Molecular Screening Center, 2008)
# The whole screen tested about 190,000 compounds, of which about 2,000 (1.1%) were called active.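 How the source made its calls: active means activation above a set limit, based on mean plus 3 SD of controls (cut at about 140% in these data); inconclusive means one replicate above the limit, the other below; inactive means the rest.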 The full list was thinned out, with actives kept by preference.
# Assay: activators of APP 5'UTR luciferase reporter, primary screen, SH-SY5Y cells (AID 1276)
# Settings: SH-SY5Y APP 5'UTR luciferase reporter, luminescence; at 2 µM; hits give high values; zero percent = DMSO vehicle wells
row,SMILES,activation
1,COc1ccc2nc(Nc3nc4ccc(NC(C)=O)cc4s3)sc2c1,20.2% (inactive)
2,Cn1cnnc1SCC(=O)Nc1ccc(N2CCOCC2)cc1,5.51% (inactive)
3,COc1cccc(N(C(=O)C2COc3ccccc3O2)C(C(=O)NC2CCCCC2)c2ccc(O)cc2)c1 (stereo not given),-0.98% (inactive)
4,CN(C(=O)CSc1nncc2ccccc12)C1CCCCC1,56.8% (inactive)
5,OCC1(CCOc2ccccc2)CCN(Cc2cn[nH]c2-c2ccccc2)CC1,7.79% (inactive)
6,COc1ccc(-n2nnnc2-c2nc3ccccc3s2)cc1,237% (active)
7,Cc1ccc(C(=O)OCc2nc(N)nc(Nc3ccccc3C)n2)cc1,-2.39% (inactive)
8,O=C(NNC(=S)NCc1ccco1)C(c1ccccc1)c1ccccc1,19.5% (inactive)
9,O=C(NCCc1ccccn1)c1cc(-c2ccc(Cl)cc2)nc2ccccc12,-9.75% (inactive)
10,CCN(CC(=O)Nc1ccc(Cl)c(S(=O)(=O)N(C)C)c1)Cc1nc2ccccc2c(=O)[nH]1,-2.77% (inactive)
11,COc1c(C=O)c(CCN(C)C(=O)c2ccc(F)cc2)cc2c1OCO2,0.6% (inactive)
12,Cc1ccnc(NC(=O)c2ccoc2C)c1,33.5% (inactive)
13,CC1COc2ccccc2N1S(=O)(=O)c1ccccc1 (stereo not given),-2.45% (inactive)
14,c1ccc(-c2noc(-c3cccs3)n2)nc1,209% (active)
15,COc1ccc(C2=Nc3cc(C)ccc3OC2)cc1,151% (active)
16,CC(=O)NCCc1nc2cc(NC(=O)c3ccccc3)ccc2n1C,55.4% (inactive)
17,COCCNc1nc2nonc2nc1N1CCCC1c1nccs1 (stereo not given),2.4% (inactive)
18,CC(NC(=O)CSc1nc2c(cc1C#N)CN(C)CC2)c1ccccc1 (stereo not given),1.35% (inactive)
19,CCCCCC(=O)Nc1ccc2oc(-c3ccncc3)nc2c1,7.49% (inactive)
20,N/C(=N\OC(=O)c1ccc([N+](=O)[O-])cc1)c1ccccn1,149% (active)
21,CCn1c(SCc2cc(=O)n3ccsc3n2)nc2ccccc21,-4.54% (inactive)
22,Cc1ccc2cc3cc(C(=O)N4CCCCCC4)oc3nc2c1,167% (active)
23,Cc1ccc(NS(=O)(=O)c2cccs2)cc1S(=O)(=O)N1CCCCCC1,13.7% (inactive)
24,CCCCCN(C(=O)NC(=O)Nc1cccc(C)c1C)S(C)(=O)=O,12.9% (inactive)
25,COc1cccc(C(=O)Nc2ccc(NC(=O)c3ccco3)cn2)c1,25.8% (inactive)
26,O=C(COC(=O)CNS(=O)(=O)c1ccccc1)NC12CC3CC(CC(C3)C1)C2,0.34% (inactive)
27,CC(NC(=O)COC(=O)c1cc(=O)[nH]c2ccccc12)c1ccccc1 (stereo not given),-4.94% (inactive)

row,SMILES,activation
1,O=C(c1cccc(S(=O)(=O)N2CCCC2)c1)N(Cc1ccco1)C1CCS(=O)(=O)C1 (stereo not given),11.1% (inactive)
2,NC1=NN(c2cccc(C(=O)O)c2)C(=O)C1,135% (active)
3,COCCNc1nc(N)c([N+](=O)[O-])c(NCCO)n1,-12.7% (inactive)
4,COc1ccc(-c2csc(Cc3nc(O)cs3)n2)cc1,157% (active)
5,CC(=O)Nc1cccc(-c2csc(Nc3cccc(C)n3)n2)c1,177% (active)
6,CCc1ccc(-c2cc(C(=O)NN3CCN(C)CC3)c3ccccc3n2)cc1,47.9% (inactive)
7,C/C(=N/NC(=S)Nc1ccccc1)c1ccc2c(c1)OCO2,11.9% (inactive)
8,COC(=O)c1c(NC(C)=O)sc(C(=O)Nc2ccccc2OC)c1C,2.59% (inactive)
9,COc1cccc(C(=O)Nc2nc3ccc(S(C)(=O)=O)cc3s2)c1,61.6% (inactive)
10,COc1ccc(OCCNS(=O)(=O)Cc2ccccc2)cc1,8.23% (inactive)
11,Cc1ccc(-c2cn3cc([N+](=O)[O-])ccc3n2)cc1,120% (inactive)
12,CC1CCCC(C)N1/N=C/c1ccccc1OC(F)F (stereo not given),5.03% (inactive)
13,O=C(Nc1nc2ccc([N+](=O)[O-])cc2s1)c1ccc(S(=O)(=O)N2CCCc3ccccc32)cc1,2.11% (inactive)
14,O=C(COC(=O)c1ccccc1F)Nc1cc(S(=O)(=O)N2CCOCC2)ccc1N1CCCC1,6.91% (inactive)
15,COc1cccc(/C=C/C(=O)Nc2ccc3c(c2)OCCO3)c1,168% (active)
16,COc1ccc(/C=C/C(=O)Nc2ccc3c(c2)OCCO3)cc1OC,-0.48% (inactive)
17,CCS(=O)(=O)c1ccc2oc(SCC(=O)N3c4ccccc4CC3C)nc2c1 (stereo not given),12.2% (inactive)
18,COc1cccc(-c2nc3cc(C)ccc3o2)c1,172% (active)
19,CC(C)c1nc(-c2ccccn2)no1,7.91% (inactive)
20,O=C(c1cnn(-c2ccc(Cl)cc2)c1)c1ccccc1O,177% (active)
21,O=c1[nH]c2ccccc2s1,-19.6% (inactive)
22,O=[N+]([O-])c1ccccc1N/N=C1\CCc2ccccc21,120% (inactive)
23,O=C(/C=C\c1cn(-c2ccccc2)nc1-c1cccs1)N1CCOCC1,-5.12% (inactive)
24,COc1cc(SC)ccc1C(=O)NCCOc1ccccc1Cl,143% (active)
25,COc1ccc(-c2nnc3ccc(SCc4ccccc4)nn23)cc1,-7.22% (inactive)
26,COc1ccc(-c2cn3cccnc3n2)cc1,35.2% (inactive)
27,O=C(NCCOc1ccccc1)c1ccccc1,123% (inactive)

row,SMILES,activation
1,O=C(Nc1nc2ccccc2s1)c1ccc2c(c1)OCO2,183% (active)
2,O=C(NCCC1=CCCCC1)c1ccc(Cl)c([N+](=O)[O-])c1,8.77% (inactive)
3,COc1cccc(/C(C)=N/Nc2ncc(Cl)cc2Cl)c1,24.9% (inactive)
4,Cc1cccc(C(=O)N2CCCN(C(=O)c3cccc(C)c3)CC2)c1,2.21% (inactive)
5,O=C(NCc1nnc(SCC(=O)N2CCCc3ccccc32)o1)c1ccccc1F,-9.96% (inactive)
6,CN(C)CCN=c1cc(-c2ccccc2)oc2ccc(Cl)cc12,158% (active)
7,Cc1nn(-c2ccc([N+](=O)[O-])cc2)c(N)c1-c1ccccc1,152% (active)
8,c1cnc(Nc2nc(-c3ccc4ccccc4c3)cs2)nc1,29.6% (inactive)
9,O=C(/C=C/c1ccc(OCc2c(F)cccc2Cl)cc1)N1CCOCC1,12.2% (inactive)
10,CC(C)CC(=O)N/C(N)=N/c1nc2ccccc2s1,203% (active)
11,COc1ccc(-n2ncc3c(N4CCCc5ccccc54)ncnc32)cc1,48.9% (inactive)
12,Cc1ccc(C(=O)Nc2cccc3ncccc23)cc1[N+](=O)[O-],-2.5% (inactive)
13,CNc1nc(Nc2ccc(C)c(Cl)c2)nc(N)c1[N+](=O)[O-],153% (active)
14,CC(C)n1c(O)c(N=Nc2ccccn2)c2ccccc21,3.63% (inactive)
15,CCOc1ccc2cc(C#N)c(SCC(=O)OC)nc2c1,159% (active)
16,Oc1ccc(-c2csc(Nc3cccnc3)n2)cc1,17.7% (inactive)
17,COc1ccc(-c2csc(NC(=O)CCCc3cccs3)n2)cc1,-2.07% (inactive)
18,COc1ccccc1-c1cc(C(=O)N2CCCCC2)no1,113% (inactive)
19,Cc1ccc(-n2c(C)cc(C(=O)CN3C(=O)C(=O)N(C4CCCC4)C3=O)c2C)cc1,-9.76% (inactive)
20,COc1ccc(C(=O)CSc2nnc(-c3ccco3)o2)cc1,22.7% (inactive)
21,C/C(=N\Nc1nc(Nc2ccccc2)nc(N2CCOCC2)n1)c1cccs1,-7.91% (inactive)
22,Cc1cccc(C)c1Nc1nnc(SCC(=O)Nc2sccc2C#N)s1,-9.91% (inactive)
23,O=C(CSc1ccc([N+](=O)[O-])cn1)Nc1ccc(N2CCOCC2)c(Cl)c1,-13% (inactive)
24,COc1ccc(Nc2nc(-c3ccccc3)cs2)cc1,148% (active)
25,C/C(=C\C(=O)c1ccc(Br)cc1)N1CCCCC1,-20.4% (inactive)
26,COc1cc(OC)c(-n2cc(-c3ccc(Cl)cc3)[nH]c2=O)cc1Cl,-7.27% (inactive)
27,Cc1cc(C)n(-c2ccc(C(=O)O)cc2[N+](=O)[O-])n1,-4.56% (inactive)

row,SMILES,activation
1,O=[N+]([O-])c1cccc(Nc2c3ccccc3nc3ccccc23)c1,-0.09% (inactive)
2,Cc1cccc(C)c1OCC(=O)NC(Cc1c[nH]c2ccccc12)C(=O)O (stereo not given),10.3% (inactive)
3,NS(=O)(=O)c1ccc(Nc2nc(-c3ccccc3)cs2)cc1,52.2% (inactive)
4,O=c1oc2ccccc2cc1-c1csc(Nc2ccc(O)cc2)n1,61% (inactive)
5,CC1(C)CC(=O)C=C(N2CCOCC2)C1,6.79% (inactive)
6,O=C(Nc1ccc2c(c1)CCC2)c1ccc(Br)s1,208% (active)
7,C/C(CC(=O)Nc1ccc(Cl)cc1)=N\NC(=O)C(=O)NCCO,6.46% (inactive)
8,c1ccc2[nH]c(-c3nc4ccccc4[nH]3)nc2c1,181% (active)
9,O=C(CSc1ccccc1)Nc1ccc(NC(=O)c2ccco2)cc1,6.16% (inactive)
10,COc1ccc(Cc2nnc(N/N=C/c3ccccc3O)[nH]c2=O)cc1OC,-85.9% (inactive)
11,Cc1ccnc(Nc2nc3ccccc3s2)n1,127% (inactive)
12,Cc1ccc(NC(=O)CCC(=O)N/N=C/c2ccco2)c(C)c1,8.01% (inactive)
13,C/C(=N\Nc1ncc(Cl)cc1Cl)c1ccc(S(=O)(=O)NCc2ccco2)cc1,100% (inactive)
14,CCN(C(=O)Cc1nc(N)n[nH]1)C1(C(=O)Nc2ccccc2)CCCCC1,-3.52% (inactive)
15,CCCCCOc1ccc(/C=C/C(=O)NCCc2nc3ccccc3[nH]2)cc1OC,-0.79% (inactive)
16,CCc1nnc(NC(=O)CCC(=O)O)s1,11.8% (inactive)
17,COCCNC(=S)Nc1cc(S(=O)(=O)N2CCOCC2)ccc1N1CCCCC1,21.7% (inactive)
18,COc1ccc(NC(=O)CSc2nc(C)cs2)cc1,6.05% (inactive)
19,C/C(=C\C(=O)c1ccccc1)Nc1cccc(O)c1,33.4% (inactive)
20,O=C(C1CCCO1)N(c1ccc(F)cc1)C1C=CS(=O)(=O)C1 (stereo not given),5.93% (inactive)
21,OCCNc1nc2ccccc2[nH]1,16.1% (inactive)
22,NC(=O)N1CCc2ccccc21,-5.27% (inactive)
23,Cc1ccnc(NC(=O)c2ccc(NC(=O)c3ccco3)cc2)c1,79.3% (inactive)
24,CN1CCN(c2ccc(NC(=O)c3ccc4c(c3)OCCO4)cc2Cl)CC1,144% (active)
